Data as given in PubChem BioAssay.
Inconclusive results are not listed. The source made the active and inactive calls. Unless noted, no rule for the calls is given here.

How the values were obtained:
[1] = stimulators of insulin release from INS-1E, primary screen, cell-based, 5 mM glucose, NPC library (AID 1117329;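 active = compound raises insulin release from rat beta cells at 5 mM glucose, no numeric limit stated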); details: rat INS-1E insulin secretion, at 10 µM, stronger effect = higher value
[2] = growth inhibition of GSK3B-pretreated HCT116 cells – cell-based, CellTiter-Glo, 0.2 to 20 µM (AID 1117336;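 active = compounds lowering colon cancer cell viability after pretreatment blocking the GSK3B kinase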); details: HCT116 viability after GSK3B inhibitor, at 20 µM, stronger effect = higher value
[3] = inhibition of endothelial tube formation, primary screen, imaging, VEGF stimulated, CD31 staining, tube area, NPC library (AID 1117340;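 active = compound that reduces growth-factor-driven endothelial tube area in a mixed cell culture, no cutoff stated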); details: VEGF-stimulated ADSC/ECFC co-culture, at 10 µM, stronger effect = higher value
[4] = glucagon-like peptide 1 release enhancers, primary assay, NCI-H716 cell line, NPC library (AID 1117341;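 active = compound raises GLP1 secretion from the human gut endocrine cells, with no numeric limit stated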); details: NCI-H716 cells, at 10 µM, stronger effect = higher value
[5] = HCT116 colon cancer cell growth inhibition, primary screen, CellTiter-Glo luminescence, NPC library (AID 1117342;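 active = compounds that lower survival of HCT116 colon cancer cells in the luminescence readout, no numeric limit stated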); details: at 20 µM (top of the series)
[6] = CellTiter-Glo luminescent readout of SW480 viability loss, NPC library primary (AID 1117343;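 active = compounds that lower viability of the colon cancer cells in the luminescence readout, with no numeric limit stated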); details: CellTiter-Glo luminescence; at 20 µM (top of the series)
[7] = decreased DLD-1 cellular survival, CellTiter-Glo luminescent readout, NPC compound collection, primary HTS (AID 1117346;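 active = compounds that lower survival of DLD-1 colon cancer cells in the luminescence readout, no cutoff given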); details: DLD-1 viability, CellTiter-Glo luminescence; at 20 µM (top of the series)
[8] = modulation of C. elegans fzo-1 (AID 1259413);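 also: fzo-1 mutant C. elegans worms in liquid wells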; details: C. elegans fzo-1 modulator screen, mean read-out; stronger effect = higher value
[9] = differential killing of epithelial or mesenchymal cells, primary screen, imaging, PC-3E GFP, TEM4-18 mCherry, co-culture (AID 1345086;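 active = compounds killing one labelled cell type while sparing the other, by normalised counts and ratio limits, not self-fluorescent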;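 as to all read-outs here: cells exposed to compound for 72 h before imaging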;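 as to red/green cell ratio (normalised): normalised mesenchymal count divided by normalised epithelial count so high means epithelial killing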); details: imaging cell counts, at 1 µM; for red/green cell ratio (normalised): actives lie on both sides, counts scaled to control wells, 1 = unselective
[10] = tested on: Aerobactin synthetase IucA (Klebsiella pneumoniae); assay: IucA aerobactin synthetase inhibitors, biochemical, Tocris library, absorbance (AID 1345561); details: purified IucA enzyme assay, absorbance (OD) read-out; stronger effect = lower value;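 tested at 8 µM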;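 also: 100% = enzyme without compound and 0% = no enzyme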
[11] = growth inhibition of DIPG glioma cells, dose response, cell-based, JHH-DIPG-1, MIPE4.0, CellTiter-Glo, qHTS (AID 1347062; cut-off not given, nearly all actives have AC50 up to about 27 µM); details: JHH-DIPG-1 viability, CellTiter-Glo ATP luminescence
[12] = growth inhibition of DIPG glioma cells, dose response, cell-based, SU-DIPG-IV, MIPE4.0, CellTiter-Glo, qHTS (AID 1347063; cut-off not given, nearly all actives have AC50 up to about 30 µM;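 also: compound exposure lasted 48 hours before the viability readout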); details: SU-DIPG-IV viability, CellTiter-Glo ATP luminescence
[13] = growth inhibition of DIPG glioma cells, dose response, cell-based, SU-DIPG-XVII, MIPE5.0, CellTiter-Glo, qHTS (AID 1347060; cut-off not given, nearly all actives have AC50 up to about 26 µM); details: SU-DIPG-XVII viability, CellTiter-Glo ATP luminescence
[14] = growth inhibition of DIPG glioma cells, dose response, cell-based, SU-DIPG-XIII, MIPE4.0, CellTiter-Glo, qHTS (AID 1347061; cut-off not given, nearly all actives have AC50 up to about 37 µM;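 also: cells exposed to compound for 48 hours before readout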); details: SU-DIPG-XIII viability, CellTiter-Glo ATP luminescence
[15] = growth inhibition of DIPG glioma cells, dose response, cell-based, SU-DIPG-XIII, MIPE5.0, CellTiter-Glo, qHTS (AID 1347064; cut-off not given, nearly all actives have AC50 up to about 23 µM); details: SU-DIPG-XIII viability, CellTiter-Glo ATP luminescence
[16] = measured here: epithelial PC-3E GFP cell survival
[17] = measured here: mesenchymal TEM4-18 mCherry cell survival

SMILES	insulin secretion stimulation [1]	viability decrease [2]	tube area decrease [3]	GLP1 secretion stimulation [4]	inhibition of viability [5]	viability decrease (inhibition) [6]	viability decrease (inhibition) [7]	mean signal [8]	red/green cell ratio (normalised) [9]	normalised cell number [9, 16]	normalised cell number [9, 17]	remaining activity [10]	outcome [11]	outcome [12]	outcome [13]	outcome [14]	outcome [15]
COCCCC/C(=N\OCCN)c1ccc(C(F)(F)F)cc1	1.6% (inactive)	-112% (inactive)	-2.4% (inactive)	-1.9% (inactive)	37.3% (inactive)	15.4% (inactive)	23.5% (inactive)	245 (inactive)	0.92 (inactive)	1.1	1.01	125% (inactive)	inactive	inactive	–	–	–
Oc1ccc(C2CNCCc3c2cc(O)c(O)c3Cl)cc1 (stereo not given)	5.4% (inactive)	66.2% (active)	42.2% (active)	1% (inactive)	50.2% (active)	50.9% (active)	29.6% (inactive)	286 (inactive)	1.06 (inactive)	1.1	1.17	110% (inactive)	inactive	–	inactive	inactive	inactive
COC(=O)C1=C(C)NC(C)=C(C(=O)OCC(C)C)C1c1ccccc1[N+](=O)[O-] (stereo not given)	1.25% (inactive)	102% (active)	15.6% (inactive)	1.3% (inactive)	97.8% (active)	122% (active)	86.2% (active)	228 (inactive)	0.97 (inactive)	1.11	1.08	–	–	–	–	–	–
Nc1nc(N)nc(-c2cc(Cl)ccc2Cl)n1	2% (inactive)	20.3% (inactive)	-11.3% (inactive)	-1.2% (inactive)	-27.9% (inactive)	-12.5% (inactive)	-18.2% (inactive)	297 (inactive)	1.01 (inactive)	1.08	1.09	103% (inactive)	inactive	–	inactive	inactive	–
c1cnc(N2CCN(Cc3ccc4c(c3)OCO4)CC2)nc1	1% (inactive)	-13.4% (inactive)	-4.5% (inactive)	10.3% (inactive)	4.13% (inactive)	-7.2% (inactive)	-20% (inactive)	255 (inactive)	1.12 (inactive)	0.85	0.96	119% (inactive)	–	–	–	–	–
CCOC(=O)OC(C)OC1=C(C(=O)Nc2ccccn2)N(C)S(=O)(=O)c2ccccc21 (stereo not given)	0.55% (inactive)	5.8% (inactive)	-1.1% (inactive)	1% (inactive)	8.6% (inactive)	-18.8% (inactive)	-0.2% (inactive)	259 (inactive)	1.19 (inactive)	0.84	1	–	–	–	–	–	–
Nc1ccc(O)c(C(=O)O)c1	-1.5% (inactive)	2.55% (inactive)	-5.5% (inactive)	-4.4% (inactive)	6.8% (inactive)	22.9% (inactive)	20.4% (inactive)	261 (inactive)	1.19 (inactive)	1.04	1.24	–	–	–	–	–	–
O=C(O)/C=C/c1ccc(Cn2ccnc2)cc1	1.9% (inactive)	-15.3% (inactive)	3% (inactive)	5.1% (inactive)	6.1% (inactive)	9.3% (inactive)	9% (inactive)	275 (inactive)	1.06 (inactive)	1	1.05	107% (inactive)	inactive	inactive	inactive	inactive	inactive
Cn1nnc2c(C(N)=O)ncn2c1=O	6.3% (inactive)	-10.2% (inactive)	26.7% (inactive)	-2.4% (inactive)	1.9% (inactive)	-3.8% (inactive)	-1.4% (inactive)	230 (inactive)	1.08 (inactive)	1.03	1.11	102% (inactive)	inactive	inactive	inactive	inactive	inactive
CCOC(=O)c1ncn2c1CN(C)C(=O)c1cc(F)ccc1-2	1.6% (inactive)	-39.4% (inactive)	-3.4% (inactive)	0.1% (inactive)	0.15% (inactive)	17.1% (inactive)	4% (inactive)	276 (inactive)	0.89 (inactive)	0.95	0.84	110% (inactive)	–	inactive	inactive	inactive	–
O=C(NCCN1CCOCC1)c1ccc(Cl)cc1	-2.6% (inactive)	-7.6% (inactive)	6% (inactive)	0.4% (inactive)	-2.6% (inactive)	35.1% (inactive)	-7.9% (inactive)	247 (inactive)	0.88 (inactive)	0.89	0.79	–	–	–	–	–	–
COc1cc2nc(N3CCN(C(=O)C4CCCO4)CC3)nc(N)c2cc1OC (stereo not given)	0.35% (inactive)	7.5% (inactive)	9.3% (inactive)	1.3% (inactive)	-9.1% (inactive)	-2.8% (inactive)	5.5% (inactive)	236 (inactive)	0.95 (inactive)	0.99	0.94	115% (inactive)	inactive	inactive	–	inactive	–
CCOc1cc(CC(=O)N[C@@H](CC(C)C)c2ccccc2N2CCCCC2)ccc1C(=O)O	43.9% (active)	70.5% (active)	-11.3% (inactive)	0.5% (inactive)	29.7% (inactive)	68.3% (active)	33.3% (inactive)	247 (inactive)	0.96 (inactive)	1.2	1.16	120% (inactive)	inactive	inactive	inactive	–	–
